Results: ChEMBL document CHEMBL5308541, “MAIP: An Open-Source Tool to Enrich High-Throughput Screening Output and Identify Novel, Druglike Molecules with Antimalarial Activity” (ACS Med Chem Lett, 2023)
Screen size: about 150,000 compounds; about 540 (0.36%) showed an effect of 50% or more. This is one part of a sample in which strong results are shown more often than they occur.

Tested on: Plasmodium falciparum
Assay: Primary screen in NF54 nanoGlo assay, in single point, at 2uM, 72h; a lower Z score goes with more inhibition
Type: functional, Erythrocyte
Conditions: timepoint 72 hour

Compound	% Inhibition	Z score
Cc1ocnc1CNC[C@H](O)c1ccc(Cl)c(Cl)c1	94%	-18.67
Cn1nc(C(=O)Nc2cnc(CC3CC3)nc2)cc1C(F)(F)F	1%	-0.26
CCC(=O)N1CC[C@H](Nc2cc(C)nc3ccccc23)C1	-8%	1.36
CCCN1CCC(Nc2cc(C)nc3ccccc23)CC1	58%	-8.81
Cc1ccc2[nH]c(-c3cc4n(n3)CCN(c3ccnc(N)n3)C4)nc2c1C	84%	-16.64
CN1CCC(N(C)C[C@H](Nc2ncnc3ccccc23)c2ccccc2)CC1	98%	-17.15
C[C@](O)(CN1CCC(NCc2ccccc2)CC1)C(F)(F)F	-6%	0.96
COc1ccccc1N1CCN(C2CCN(c3ccc(C(=O)N[C@@H](C)c4ccccc4)cc3)CC2)CC1	-11%	1.99
OC1(c2ccc(Cl)cc2)CCN(C[C@@H]2CCCN3CCCC[C@H]23)CC1	82%	-16.27
CCNc1nc(NCc2ccccc2)c2cn[nH]c2n1	-6%	1.21
CC(CCO)CNc1nc(NCC(C)CCO)c2ccccc2n1 (centres undefined)	1%	-0.17
COCCNc1nc(N[C@@H](C)c2ccccc2)c2ccccc2n1	52%	-11.2
CN1CCN(C2(CNc3ncc(F)c(N(C)C)n3)CCCCC2)CC1	7%	-1.15
Cc1noc(-c2cccc(NC(=O)c3ccccc3-c3ncc(-c4ccccc4)o3)c2)n1	-8%	1.16
CN1CCN(C[C@H]2CCCN(CC(C)(C)N3CCOCC3)C2)CC1	-20%	3.47
Cc1cccc2c(-c3n[nH]c4ncnc(N)c34)c[nH]c12	-3%	0.47
CC(C)CCC1CCCC1NCCCN1CCOCC1 (centres undefined)	6%	-1.29
CNc1cc(C)nc2cc(OC)ccc12	-6%	0.97
COc1ccc2nc3cc(Cl)ccc3c(O)c2c1	65%	-9.86
COc1ccc2c(O)c(Br)c(C)nc2c1	75%	-13.24
COCCN1CCC[C@@]2(CCN(c3ccnc4cc(Cl)ccc34)C2)C1	99%	-17.32

Compound	% Inhibition	Z score
COCCN1CC[C@H](CN(C)c2ccnc3cc(Cl)ccc23)C1	98%	-17
CN1CCC[C@@H]1CCNc1ncnc2cccc(F)c12	9%	-1.43
CCN(Cc1cnn(-c2cccc(Cl)c2)c1)CC1CCN(C2CCN(C)CC2)CC1	82%	-14.12
CCN(Cc1cc(F)ccc1-n1cccn1)CC1CCN(C2CCN(C)CC2)CC1	16%	-2.76
COc1ccc2[nH]c(CN(Cc3cccnc3)CC3CCN(C4CCCC4)CC3)c(C)c2c1	1%	-0.23
CCN(Cc1cccc(OC2CCCC2)c1)CC1CCN(C2CCN(C)CC2)CC1	20%	-3.46
CCN(Cc1cnc(-c2ccccc2C)nc1)CC1CCN(C2CCN(C)CC2)CC1	-7%	1.18
CCN(Cc1[nH]c2ccc(Cl)cc2c1C)CC1CCN(C2CCN(C)CC2)CC1	85%	-14.61
Fc1ccc2ncnc(NC3CCN(C[C@H]4CCOC4)CC3)c2c1	-10%	2.15
CN(CCCn1ccnc1)c1ccnc2cc(Br)ccc12	99%	-17.18
COc1cccc(-c2nc3cc(C#N)ccc3[nH]2)n1	0%	0.04
N#Cc1cccc(Cl)c1N1CCC(O)(CN)CC1	-3%	0.43
O[C@@]1(c2c[nH]nn2)CCN(c2ccnc3cc(Cl)ccc23)C1	44%	-6.63
NCC1(O)CCN(c2ccnc3cc(F)c(Cl)cc23)CC1	95%	-20.37
Cn1c(NCc2ccc(N3N=C(c4ccccc4)C[C@H]3c3ccccc3)cc2)nc2ccccc21	-11%	1.96
C[C@H]1CCCN(CCOc2ccccc2CN2CCN(c3cccnc3)CC2)C1	-2%	0.3
CN1CCN(CCOc2ccccc2CN2CC3CCC(C2)NC3)CC1 (centres undefined)	-1%	0.22
Cc1cnccc1N1CCCN(Cc2ccccc2OCCN2CCN(C)CC2)CC1	96%	-19.05
O=C(NC[C@@H](CN1CCCC1)C1CC1)c1ccnn1CC(F)(F)F	-1%	0.12
C[C@@H](CS(C)(=O)=O)N(C)c1ncnc2cccc(F)c12	6%	-1.06
C[C@H]1CCCN(CCNC(=O)c2ccc(-c3ccc4c(=O)[nH]ccc4c3)cc2)C1	67%	-11.64
